Source: PubChem BioAssay

assay: inhibitors of Chlamydomonas gravitaxis, primary screen, whole organism, Chlamydomonas reinhardtii, WT vs cilia-less mutant, absorbance, 96-well (AID 463189); details: OD600 absorbance, 2 days, at 10 µM, active compounds read high;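 active means inhibition at or above 50% relative to wild type and mutant plate controls; inactive means inhibition below 50%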;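 further: 0% = wild type cc124 cells in DMSO and 100% = ciliumless bld1 mutant cells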

inhibition, inactive:
Cc1ccc(/C(=C\CN2CCCC2)c2ccccn2)cc1 11.6%
c1cnc2c(c1)ccc1cccnc12 10.8%
CC(C(=O)O)c1ccc(CC2CCCC2=O)cc1 (configuration not stated) -6.18%
CC(/C=C/c1cccc(Oc2ccc(F)cc2)c1)N(O)C(N)=O (configuration not stated) 4.78%
C=CCn1c(=O)c2c(nc(-c3ccc(S(=O)(=O)O)cc3)n2C)n(C)c1=O 4.78%
O=C(O)CN(CCOCCOCCN(CC(=O)O)CC(=O)O)CC(=O)O 3.4%
CC(=O)[C@H]1CCC2C3CC=C4C[C@@H](OS(=O)(=O)O)CC[C@]4(C)C3CC[C@@]21C (some centres not stated) 4.69%
O=C1c2c(O)cc(O)cc2OC(c2ccc(O)c(O)c2)C1O (configuration not stated) -16.9%
OC(CN1CCN(c2cccc(Cl)c2)CC1)C(c1ccccc1)c1ccccc1 (configuration not stated) 4.93%
CN(C)CCC=C1c2ccccc2C=Cc2ccccc21 12.9%
O=[N+]([O-])c1ccc(CSc2ncnc3c2ncn3[C@@H]2O[C@H](CO)[C@H](O)C2O)cc1 (some centres not stated) -2.08%
COC(=O)[C@H]1[C@H]2C[C@H]3c4[nH]c5ccccc5c4CCN3C[C@H]2CC[C@@H]1O 6.15%
O=c1[nH]c2cc([N+](=O)[O-])c([N+](=O)[O-])cc2[nH]c1=O 5.09%
N#CC(=C(\N)Sc1ccccc1N)/C(C#N)=C(/N)Sc1ccccc1N 13.7%
O=c1c2ccccc2nc2n1CCc1c-2[nH]c2ccccc12 2.73%
CCN1/C(=C/C(C)=O)Sc2ccc(OC)cc21 9.38%
CN(C)S(=O)(=O)c1ccc2c(c1)/C(=C/c1cc3c([nH]1)CCCC3)C(=O)N2 4.39%
CCCCN1CCC(n2c(=O)[nH]c3ccccc32)CC1 4.67%
O=Nc1ccc2oc(=O)ccc2c1 -9.21%
CCNC(=O)[C@H]1O[C@@H](n2cnc3c(N)nc(NCCc4ccc(CCC(=O)O)cc4)nc32)C(O)[C@H]1O (some centres not stated) 3.28%
CC(=O)CCCCn1c(=O)c2c(ncn2C)n(C)c1=O -0.901%
Nc1ccn([C@@H]2O[C@H](CO)[C@@H](O)[C@@H]2O)c(=O)n1 0.194%
OCC1NCC(O)C(O)C1O (configuration not stated) -0.461%
NCCNC(=O)c1ccc(Cl)cc1 5.46%
O=C(O)/C=C/C(O)c1ccc(Cl)cc1 (configuration not stated) -3.97%
COc1ccccc1N1CCN(CCN(C(=O)c2ccc(I)cc2)c2ccccn2)CC1 -3.47%
O=c1onc2n1-c1cc(Br)ccc1OC2 -0.03%
